High-throughput results deposited in PubChem BioAssay by Broad Institute.
These entries were drawn from the full list.
aSyn UTR act = Activators working through SNCA 5'UTR binding (MLPCN); AID 1814; alpha-synuclein 5'UTR reporter, activators screen; activity score, % (tested at 7.5 µM), hits read low; 300,000 compounds, 7.1% hits; in the data active means activity score below about -60%
* marks the source's active call; other numbers are inactive results.

SMILES | aSyn UTR act
COC(=O)c1ccc(NC(=S)Nc2ccccc2)cc1 | -131*
Cc1ccc(NC(=O)C2COc3ccccc3O2)cc1C (stereo unspecified) | -171*
S=C(NCCc1ccccc1)Nc1cnc2ccccc2c1 | -115*
CCn1c(C)nc2cc(C(=O)N/N=C/c3ccccc3)ccc21 | -83*
CCN(CC)c1ccc(-c2nn3c(-c4n[nH]c5c4CCC5)nnc3s2)cc1 | 72
CC(=O)Cn1ncc(N2CCCCC2)c(Cl)c1=O | -80*
C/C(=C\C(=O)c1cccnc1)Nc1ccc(O)cc1 | -77*
COc1ccc2[nH]c(=O)c(CNc3ccccc3C)cc2c1 | -94*
Cc1ccc(NC(=O)c2cccs2)cc1[N+](=O)[O-] | -94*
O=C(CSCc1cccc(F)c1)N1CCN(c2ccccc2)CC1 | -199*
COc1ccc(C(=O)Nc2scc(-c3ccc(Cl)cc3Cl)c2C(N)=O)cc1 | -237*
CCOC(=O)C1(Cc2cccc(Cl)c2)CCCN(C(=O)c2cc(C)on2)C1 (stereo unspecified) | -72*
N#C/C(=C\c1ccc(OCc2ccc(F)cc2)cc1)C(=O)Nc1cccc(C(=O)O)c1 | -108*
COc1ccc(/C=C/C(=O)Oc2cccc(/C=N/NC(=O)c3cccc(F)c3)c2)cc1 | -151*
CCn1c2ccccc2c2cc(NC(=O)CSc3nnc(-c4cccc(C)c4)o3)ccc21 | -63*
Cc1cccc(NC(=O)c2ccc(C)c(S(=O)(=O)N3CCCCC3)c2)n1 | -116*
COc1cc(C(=O)N/N=C/c2cn(Cc3cccc(F)c3)c3ccccc23)ccc1O | 62
Cc1nc(NC(=O)c2cccs2)ccc1Br | -284*
CCCc1ccc(OCc2nc(-c3ccc(NC(=O)c4ccco4)cc3)no2)cc1 | -119*
CC(C)Oc1cccc(C(=O)Nc2ccc(N3CCN(C)CC3)cc2)c1 | -76*
O=C(Nc1cccc(-c2csc(Nc3ccccc3)n2)c1)c1cc([N+](=O)[O-])cc(C(F)(F)F)c1 | -87*
COc1ccc(CNC(=S)N/N=C(/C)c2ccccc2)cc1 | -107*
c1ccc(-c2csc(-c3ccc(-c4csnn4)cc3)n2)cc1 | -192*
Cc1cccc(C(=O)Nc2nc(C)c(C(=O)Nc3ccc4c(c3)CCC4)s2)c1 | -121*
COc1ccc(COc2ccsc2C(=O)Nc2ccc(Cl)c(Cl)c2)cc1 | -68*
SMILES | aSyn UTR act
CN(C)c1ccc(-c2nc3cc(N)ccc3o2)cc1 | 93
COc1cccc(/C=C/C(=O)c2ccc(NC3=NCCCS3)cc2)c1 | -101*
Nc1nccc(-c2ccc(-n3cnc4ccccc43)cc2)n1 | -63*
O=C1S/C(=C\c2ccc(N3CCOCC3)o2)C(=O)N1c1ccccc1 | -96*
Nc1ccc(-c2nnn(Cc3ccccc3F)n2)cc1 | -71*
Nc1ccc2oc(-c3cccs3)nc2c1 | -89*
CCCn1ncc2c(Nc3ccc(C)c(C)c3)ncnc21 | -92*
Cc1ccc(-c2nc(N/N=C/c3cccnc3)c3ccccc3n2)cc1 | -258*
Cc1nonc1NC(=O)c1oc2ccc(F)cc2c1C | -73*
CCOC(=O)c1c(C)[nH]c(N=Nc2ccc(C)cc2C)c1C | -106*
COc1ccccc1Nc1nc2ccc(C)cc2cc1C#N | -87*
CCCCC1CCC(c2nc(-c3ccccn3)no2)CC1 (stereo unspecified) | 97
Cc1nnc(SCc2nc3ccccc3s2)n1-c1ccccc1 | -195*
COc1cccc(NC(=O)Nc2ccccc2Br)c1 | -120*
CCCn1c(C)cc(C(=O)CSc2nc3ccccc3c(=O)n2Cc2ccco2)c1C | -219*
O=C1C2C3C=CC(C4CC34)C2C(=O)N1/N=C/c1ccc([N+](=O)[O-])s1 (stereo unspecified) | -85*
O=C(/C=C/c1ccccc1)NCCc1c[nH]c2ccccc12 | -111*
CCc1ccc(NC(=O)Nc2cccc(OC)c2)cc1 | -199*
COc1ccc(/C=C/C(=O)c2ccccc2O)cc1 | -233*
CCCCSc1nsc(NC(C)=O)n1 | -135*
CCCCNC(=O)Nc1nc2ccccc2s1 | -81*
Cc1ccsc1/C=N\NC(=O)c1cc(C(C)(C)C)[nH]n1 | -138*
CCOC(=O)C(=Cc1ccc(-c2ccsc2C(=O)OC)o1)C(=O)OCC | -88*
COC(=O)c1sccc1NC(=O)COc1ccc(Cl)cc1Cl | -162*
O=C(c1ccc(CS(=O)c2ccccc2Cl)o1)N1CCN(c2ccccc2)CC1 (stereo unspecified) | 110
SMILES | aSyn UTR act
NC(=O)c1ccccc1NC(=O)/C=C/c1ccccc1 | -116*
O=C(COn1nnc2ccccc21)N1CCN(Cc2ccccc2)CC1 | -66*
COc1ccc(-c2cccc(C(=O)N3CCOCC3)c2)cc1 | -80*
CS(=O)(=O)c1nc2c(cc1C#N)CCCC2 | -85*
Cc1ccc(-c2noc(CN3CCC(C(N)=O)CC3)n2)cc1 | -86*
Cc1cccc(OCC(=O)Nc2ccc3c(c2)nc2n3CCOC2)c1 | -69*
O=C(Nc1ccccc1F)c1ccc2snnc2c1 | -77*
O=C(Nc1ccccc1)OCCCc1ccccc1 | -119*
COc1cc(OC)cc(C(=O)NCC(=O)Nc2ccc(-c3ccccc3)cc2)c1 | -195*
O=C(NC1CCCCC1)Oc1cc2oc(=O)sc2cc1Br | 54
Cc1ccc2cc3cc(C(=O)NC4CCCCC4)oc3nc2c1 | -153*
Cc1cccc(NC(=O)c2ccccn2)c1C | -112*
Cc1cc(C(=O)CSc2nc3ccccc3n2CCC#N)c(C)n1Cc1cccs1 | -124*
CCOC(=O)/C(C#N)=C/C=C1/C=CC=CN1C | -63*
O=C(N/N=C/c1cccs1)c1cccc(NC(=O)c2ccc(Cl)cc2)c1 | 59
O=C(Nc1nc(-c2cccnc2)cs1)c1cccc([N+](=O)[O-])c1 | -84*
NC(=O)c1c(NC(=O)c2ccc(F)cc2)sc2c1CCC2 | -184*
N#CC1CC(c2ccccc2)=NN1c1ccccc1[N+](=O)[O-] (stereo unspecified) | -95*
Cc1ccc(S(=O)(=O)Nc2ccc(NC(=O)Nc3ccc(F)cc3F)cc2)cc1 | 78
Cc1ccsc1/C=N/Nc1nc(Cl)c(Cl)cc1Cl | -162*
Cc1cc(C)nc(SCc2ccc(C(=O)N/N=C/c3cccc(O)c3O)cc2)n1 | 70
CC(=O)c1ccc(NC(=O)COC(=O)c2ccccc2N=Nc2ccc(N(C)C)cc2)cc1 | -101*
Cc1c(C(=O)N2CCc3ccccc3C2)oc2ccccc12 | -98*
CC(C)(C)c1ccc(C(=O)Nc2sc3c(c2C(=O)O)CCC3)cc1 | 95
Cc1cc(C(=O)OCC(=O)N2CCc3ccccc32)c(C)o1 | -163*
SMILES | aSyn UTR act
Cn1c(=O)c(/C=C/c2ccccc2)nc2ccccc21 | -291*
O=C(Nc1ccccc1)N(O)c1ccc(Cl)cc1 | -122*
CCCCCCCC(=O)Oc1ccc(C(=O)Nc2cc(C)on2)cc1 | -93*
CC(=O)Nc1cccc(C(=O)N/N=C/c2ccccc2F)c1 | -109*
O=C(Nc1cccc(-c2nc3ccccc3s2)c1)c1cc(-n2cnnc2)ccc1Cl | -85*
O=C(N/N=C/c1cc2c(cc1Br)OCO2)c1ccccn1 | -186*
Cc1ccc(-c2nnn(CCC(=O)NC(C)(C)C)n2)cc1 | -80*
CCc1ccccc1NC(=O)CN(C)C(=O)Cn1ncc(Cl)c(Cl)c1=O | -63*
